In PubChem BioAssay AID2669 (National Center for Advancing Translational Sciences (NCATS), 2010) one finds Potency data, which are given here for 40 molecules.

“And” between values parts separate entries of the source, which are not always exact repeats. Identical values can stand only once. Inconclusive results are not listed. Entries that show only a call come without a potency. The source made the active and inactive calls. The call rests on the fitted dose curve; in most records, active means well fitted inhibition curve with a large enough effect; inconclusive means small, poorly fitted or top-dose-only effect, or effect the other way; inactive means flat fitted curve, though single readings scatter.

This test can be described thus: qHTS Assay Multiplex Screening to Identify Dual Action Probes in a Cell Model of Huntington: Cytoprotection (Protease relase). The settings on record: PC12 HttQ103 cells, Cytotox-Glo protease release, 40 h; series mostly up to 46.1 µM. The text has this:
NIH Chemical Genomics Center [NCGC]
NIH Molecular Libraries Probe Production centers Network [MLPCN]
Assay Submitter (PI): Wei Zheng
Huntington's disease is a neurodegenerative disorder caused by a trinucleotide repeat expansion in Exon 1 of the Huntingtin gene. The CAG trinucleotide encodes glutamine and polyglutamine expansions cause cell death in selective areas of the brain. Huntington polyglutamine repeats have the tendency to form aggregates which are observable in later stages of the disease. The exact nature of the aggregates, whether toxic, protective, or insignificant, is unclear.
A stable PC12 cell line containing a gene fusion of Exon 1 of the Huntingtin gene linked to GFP under the control of the inducible ecdysone promoter were used as the cell-based model of Huntington Disease for high throughput screening. Exon 1 of the Huntingtin gene contained an expansion of 103 polyglutamines (Q103) which, when expressed, caused cell death and distinct, bright GFP aggregates. The amount of cell death and the size and intensity of GFP aggregates increased over time and induction level. In the primary screen, cell death were quantified with a measurement of ATP content in the cells. A maximal 40-50% of cell death was observed when the Huntington gene was induced in this cell line.
We optimized this assay in a homogeneous 1536 well format. A quantitative high throughput screen (qHTS) was conducted on the PC12 cells which were induced to express the toxic fusion construct. Small molecules which prevented cell death were considered hits, and were further studied. The present assay is an alternate assay for cytoprotection using Promega's Cytotox-Glo reagent.
PC12 cells stably containing a construct with an ecdysone inducible promoter expressing GFP fused to the exon 1 of HTTQ103 (Huntington protein which containing a 103 ployglutamine expansion) were used.
NCGC Assay Protocol Summary:
Sequence, Parameter, Description
1, Reagent, 5 uL 1500 cells/well 1536 TC treated White clear bottom plate
2, Compound, 23 nL Tebufenozide inducer (100 nM final) to all columns
3, Compound, 23 nL 40 uM to 0.5 nM Libraries
5, Reagent, 2 ul Promega's Cytotox-Glo assay reagent
6, Detector, 4 sec integration with a Viewlux Luminescent
Media consisted of phenol red free DMEM + 5% equine serum (Hyclone # SH30072.03 ), 5% supplemented Bovine Calf Serum (Hyclone # SH30074.03 ), 1x pen/strep, no G418
(In general: qHTS replaces the single test concentration by a dilution series.)
Regarding `Cc1cccc(-c2csc3ncnc(Sc4nnnn4C)c23)c1`, the Potency is 14.1 µM (active). Under `CCC(=O)OCCCCCCOc1ccc(C(=O)O)cc1` stands 0.891 µM (active); under `Cc1noc(C)c1COC(=O)Cc1ccc(Cl)cc1`, “inactive”; under `Cn1nnnc1Sc1ncnc2scc(-c3ccc(-c4ccccc4)cc3)c12`, 10 µM (active). Take `N#Cc1ccsc1NC(=O)CSc1ncnc2ccccc12`: the Potency entry was “inactive”. For `NC(=O)C1CCN(CCC(=O)Nc2ccc(Br)cc2)CC1`, the Potency result was “inactive”. Regarding `c1csc(-c2cn3c(n2)SCC3)c1`, the Potency result is “inactive”. To `Cc1nnc(C)n1/N=C/c1cc(Br)cc(Br)c1O` belongs “inactive”. `Cn1nnnc1Sc1ncnc2scc(Br)c12`: the Potency is 7.94 µM (active).

As for `Cn1nnnc1Sc1ncnc2scc(-c3ccccc3[N+](=O)[O-])c12`, the Potency was 20 µM (active). Under `CCc1nc(SCC(=O)Nc2nc3c(s2)CCCC3)c2ccccc2n1` stands “inactive”; under `C#CCN(C)CCCOc1ccc(Cl)cc1Cl`, “inactive”.

Turning to `COc1cc(-c2nc(S(=O)(=O)c3ccc(C)cc3)c(N(C)C)o2)cc(OC)c1OC`, the Potency entry was “inactive”. Under `O=[N+]([O-])c1ccc(O)c2ncccc12` stands 22.4 µM (active). Under `Cc1cccc(OCc2nc(C)cc(=O)[nH]2)c1` stands 10 µM (active); under `Cc1cc(C)nc(Sc2nc(C)nc3c2oc2ccccc23)n1`, “inactive”. Turning to `O=Nc1c(-c2c(O)[nH]c3ccccc23)[nH]c2ccccc12`, the Potency is 631 nM (active) and 1.41 µM (active).

For `O=C(c1ccccc1)c1ccc2n1CCC2C(=O)O` (stereo not given), the Potency was 3.98 µM (active).

In the case of `O=C(Nc1ccccc1)C1=C(O)CC(c2ccco2)CC1=Nc1ccccc1` (stereo not given), the Potency entry was “inactive”. To `C[C@@H]1CNCCN1S(=O)(=O)c1cccc2cnccc12` belongs “inactive”. In the case of `COc1ccc(CNC(=O)CN(C(=O)CCC(=O)Nc2ccccn2)c2ccccc2OC)cc1`, the Potency entry is “inactive”. Under `CS(=O)(=O)c1ccc([C@H](O)[C@H](CO)NC(=O)C(Cl)Cl)cc1` stands “inactive”; under `CCCCCCCCNc1ncnc2ccccc12`, “inactive”. To `CN1C(=O)C2(c3ccccc31)C1CCCC=C1C(C#N)=C(N)C2(C#N)C#N` (stereo not given) belongs “inactive”. Consider `Cn1nnnc1Sc1ncnc2scc(-c3ccc(S(C)(=O)=O)cc3)c12`, for which the Potency was 11.2 µM (active).

With `Cn1nnnc1Sc1ncnc2scc(-c3ccc4c(c3)OCO4)c12`, the Potency was 10 µM (active). In the case of `C=CS(=O)(=O)c1ccc(Oc2ccc(S(=O)(=O)C=C)cc2)cc1`, the Potency was 10 µM (active). To `Cn1nnnc1Sc1ncnc2scc(-c3cccc(Cl)c3)c12` belongs 11.2 µM (active); to `COc1ccc(-c2csc3ncnc(Sc4nnnn4C)c23)cc1`, 11.2 µM (active). As for `CCOC(=O)c1sc2nc(N3CCOCC3)c3c(c2c1N)CCN(C)C3`, the Potency result was “inactive”.

As for `COc1cc2nc(N3CCN(C(=O)C4CCCO4)CC3)nc(N)c2cc1OC` (stereo not given), the Potency is 4.47 µM (active). For `COc1ccc(C)cc1NC(=O)C(Sc1nnnn1C)c1ccccc1` (stereo not given), the Potency result is “inactive”. To `Cn1nnnc1Sc1ncnc2scc(-c3cccc([N+](=O)[O-])c3)c12` belongs 12.6 µM (active); to `Cn1nnnc1Sc1ncnc2scc(-c3ccc(C(F)(F)F)cc3)c12`, 12.6 µM (active); to `Cc1ccc(S(=O)(=O)CCc2nc3ccccc3n2CCC#N)cc1`, 25.1 µM (active). Under `Cn1nnnc1Sc1ncnc2scc(-c3cnc(N)nc3)c12` stands 11.2 µM (active); under `COC(=O)CNC(=O)C1CCN(C(=O)OCc2ccccc2)CC1`, 1.41 µM (active).

As to `O=C(Nc1ccc(Cl)cc1C(F)(F)F)C(Sc1cccc[n+]1[O-])c1ccccc1` (stereo not given), the Potency entry is “inactive”. `N#CCCn1c(Cl)nc2ccccc21`: the Potency entry is “inactive”. To `COc1cc(NC(=O)COC(=O)[C@@H]2CCCN2S(=O)(=O)c2ccc(Cl)cc2)cc(OC)c1OC` belongs “inactive”.
